Activity calls are given as the source filed them. Unless noted, no rule for the calls is given here.
How the values were obtained:
[1] = A549 cell viability effects, profiling panel, calcein-AM fluorescence, 48 h, basal (AID 1162); conditions: higher = more signal; also: test concentration not given here
[2] = adipocyte viability effects, profiling panel, cell-based, 3T3-L1 adipocytes, calcein-AM fluorescence, 48 h, basal (AID 1163); conditions: 3T3-L1 adipocytes viability, higher = more signal; also: test concentration not given here
[3] = HepG2 cell viability effects, profiling panel, calcein-AM fluorescence, 48 h, basal (AID 1164); conditions: higher = more signal; also: test concentration not given here
[4] = MM1S cell viability effects, profiling panel, calcein-AM fluorescence, 48 h, basal (AID 1165); conditions: higher = more signal;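 also: viability of MM1S multiple myeloma cells under basal unstimulated conditions; test concentration not given here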
[5] = basal RPMI8226 viability, no added stimulus, profiling panel, cell-based, calcein-AM fluorescence, 48 h, PK04 Diversity Set (AID 1166); conditions: RPMI8226 myeloma viability, higher = more signal;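 also: cells grown under basal conditions without added stimulus; test concentration not given here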
[6] = basal HepG2 mitochondrial membrane potential changes, profiling panel, cell-based, JC-1 fluorescence, 24 h, 100 nL compound (AID 1167); conditions: higher = more signal; also: test concentration not given here
[7] = basal 3T3-L1 adipocyte mitochondrial potential changes, profiling panel, cell-based, JC-1 fluorescence, 3T3-L1 adipocytes, 24 h, 100 nL compound (AID 1168); conditions: JC-1 mitochondrial fluorescence, higher = more signal, called active from +8 up or from −8 down; also: test concentration not given here
[8] = basal RPMI8226 mitochondrial membrane potential changes, profiling panel, cell-based, JC-1 fluorescence, 24 h, 100 nL compound (AID 1169); conditions: RPMI8226 myeloma, JC-1 mitochondrial potential fluorescence, higher = more signal; also: test concentration not given here
[9] = basal MM1S mitochondrial membrane potential changes, profiling panel, cell-based, JC-1 fluorescence, 24 h, 100 nL compound (AID 1170); conditions: higher = more signal; also: test concentration not given here
[10] = A549 lung cancer cell viability effects, profiling panel, resazurin fluorescence, 24 h, PK04 Diversity Set (AID 1171); conditions: higher = more signal, called active from +8 up or from −8 down; also: test concentration not given here
[11] = HepG2 liver cancer cell viability effects, profiling panel, resazurin fluorescence, 24 h, PK04 Diversity Set (AID 1172); conditions: higher = more signal; also: test concentration not given here
[12] = basal S. cerevisiae growth modulation, no modifier, primary screen, OD600, strain BY4716, 24 h, basal condition (AID 1173); conditions: OD600, 24 h, higher = more signal, called active from +8 up or from −8 down
[13] = MM1S myeloma cell viability, profiling panel, resazurin fluorescence, basal, 24 h, PK04 Diversity Set (AID 1174); conditions: higher = more signal, called active from +8 up or from −8 down;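 also: MM1S multiple myeloma cell line; test concentration not given here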
[14] = target: Dihydroorotate dehydrogenase (quinone), mitochondrial (Plasmodium falciparum (isolate 3D7)) (UniProt Q08210); assay: PfDHODH enzyme inhibitors, primary screen, biochemical, C-terminal His tag, absorbance 600 nm (AID 1175); conditions: DCIP absorbance 600 nm, higher = more signal, called active from +8 up or from −8 down;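 also: recombinant parasite enzyme with a five histidine tag at its C terminus; test concentration not given here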
Sequence of Dihydroorotate dehydrogenase (quinone), mitochondrial (Plasmodium falciparum (isolate 3D7)) (Q08210 whole entry, looked up): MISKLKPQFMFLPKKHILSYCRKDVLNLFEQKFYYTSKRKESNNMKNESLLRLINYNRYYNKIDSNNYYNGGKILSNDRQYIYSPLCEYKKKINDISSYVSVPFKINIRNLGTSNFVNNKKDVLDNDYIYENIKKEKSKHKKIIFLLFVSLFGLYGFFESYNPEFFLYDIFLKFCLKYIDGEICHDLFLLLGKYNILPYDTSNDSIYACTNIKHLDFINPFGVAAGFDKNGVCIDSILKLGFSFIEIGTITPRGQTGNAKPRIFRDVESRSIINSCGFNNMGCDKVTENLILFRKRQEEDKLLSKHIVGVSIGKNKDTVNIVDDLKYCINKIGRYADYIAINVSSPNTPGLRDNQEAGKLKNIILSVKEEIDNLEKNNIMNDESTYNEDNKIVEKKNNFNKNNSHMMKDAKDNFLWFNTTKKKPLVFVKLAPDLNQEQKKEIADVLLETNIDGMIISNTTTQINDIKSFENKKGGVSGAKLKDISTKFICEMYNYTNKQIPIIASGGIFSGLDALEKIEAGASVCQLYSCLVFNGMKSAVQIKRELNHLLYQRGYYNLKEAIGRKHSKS

[15] = P. aeruginosa biofilm formation inhibitors, primary screen, strain PAO1, LB-PBS medium, absorbance 600 nm (AID 1176); also: test concentration not given here; conditions: P. aeruginosa PAO1 growth/biofilm, A600, 12 h; higher = more signal
[16] = S. cerevisiae RM11-1a growth modifiers, primary screen, strain RM11-1a, OD600, basal, 24 h (AID 1177); conditions: OD600, 24 h, higher = more signal, called active from +8 up or from −8 down;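 also: cultures grown under basal conditions with no added stressor; test concentration not given here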
[17] = E. coli acrAB mutant growth effects, primary screen, E. coli filamentation inducers, strain DRC39, OD650, 24 h (AID 1178); conditions: higher = more signal, called active from +8 up or from −8 down;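 also: growth measured as culture turbidity by optical density at 650 nm; test concentration not given here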
[18] = E. coli acrAB mutant growth effects, primary screen, E. coli filamentation inducers, strain DRC39, OD650, 48 h (AID 1179);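 also: screen aims at cell division blockers that make cells filament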; conditions: E. coli DRC39 delta-acrAB growth, higher = more signal, called active from +8 up or from −8 down
[19] = RPMI8226 myeloma cell viability, profiling panel, resazurin fluorescence, basal, 24 h, PK04 Diversity Set (AID 1180); conditions: higher = more signal;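 also: RPMI8826 multiple myeloma cell line at 5000 cells per well; test concentration not given here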
[20] = target: E3 ubiquitin-protein ligase XIAP (Homo sapiens) (UniProt P98170); assay: XIAP binders, primary screen, biophysical, small-molecule microarray, fluorescence 635 nm (AID 1181); conditions: small-molecule microarray binding, higher = more signal;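 also: score merges 667 nm emission and signal to noise over triplicate slides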
Sequence of E3 ubiquitin-protein ligase XIAP (Homo sapiens) (P98170 whole entry, looked up): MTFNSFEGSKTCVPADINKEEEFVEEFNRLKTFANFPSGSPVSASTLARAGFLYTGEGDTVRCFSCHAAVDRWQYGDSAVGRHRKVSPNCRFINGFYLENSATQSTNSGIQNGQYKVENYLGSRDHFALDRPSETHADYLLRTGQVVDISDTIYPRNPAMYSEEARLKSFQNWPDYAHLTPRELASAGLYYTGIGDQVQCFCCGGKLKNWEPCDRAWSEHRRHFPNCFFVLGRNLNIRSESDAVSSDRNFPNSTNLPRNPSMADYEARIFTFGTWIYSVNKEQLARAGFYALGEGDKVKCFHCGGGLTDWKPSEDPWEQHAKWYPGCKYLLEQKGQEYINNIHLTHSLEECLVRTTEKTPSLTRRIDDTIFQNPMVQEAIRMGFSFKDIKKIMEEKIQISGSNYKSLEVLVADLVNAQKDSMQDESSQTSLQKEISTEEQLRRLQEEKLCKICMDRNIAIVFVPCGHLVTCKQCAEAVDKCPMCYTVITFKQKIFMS

CCCCC(CC)C(O)C1C=CC2C(=O)N(c3ccccc3)C(=O)C2N1Nc1ccc([N+](=O)[O-])cc1 (stereo not given)
z-score [1]: -0.561 | z-score [2]: -0.0969 | z-score [3]: -0.919 | z-score [4]: -0.41 | z-score [5]: -1.1 | z-score [6]: -1.74 | z-score [7]: -1.56 (inactive) | z-score [8]: 0.349 | z-score [9]: -1.03 | z-score [10]: -0.451 (inactive) | z-score [11]: -0.383 | z-score [12]: -0.148 (inactive) | z-score [13]: -0.201 (inactive) | composite z-score [14]: 0.41 (inactive) | z-score [15]: 0.837 (inactive) | z-score [16]: -0.066 (inactive) | z-score [17]: -0.948 (inactive) | z-score [18]: -0.979 (inactive) | z-score [19]: -0.759 | composite z-score [20]: -0.02

C=C(C(=O)CC[C@H](OC(C)=O)c1cccc(OCCO)c1)C(C)C
z-score [1]: -0.271 | z-score [2]: 0.8 | z-score [3]: -0.979 | z-score [4]: -0.624 | z-score [5]: -0.814 | z-score [6]: -1.1 | z-score [7]: 0.113 (inactive) | z-score [8]: -0.427 | z-score [9]: 0.89 | z-score [10]: -0.62 (inactive) | z-score [11]: -1.23 | z-score [12]: -0.105 (inactive) | z-score [13]: -0.748 (inactive) | composite z-score [14]: -0.781 (inactive) | z-score [15]: -0.411 (inactive) | z-score [16]: 0.0297 (inactive) | z-score [17]: -1.04 (inactive) | z-score [18]: -0.86 (inactive) | z-score [19]: -0.559 | composite z-score [20]: 0.0454

CCOC(=O)C1=CC[C@@H](c2ccccc2)N(S(=O)(=O)c2ccc(C)cc2)C1
z-score [1]: -0.747 | z-score [2]: -0.384 | z-score [3]: -0.165 | z-score [4]: -1.22 | z-score [5]: -1.62 | z-score [6]: 0.546 | z-score [7]: -1.07 (inactive) | z-score [8]: 0.84 | z-score [9]: -0.977 | z-score [10]: -0.145 (inactive) | z-score [11]: -0.842 | z-score [12]: 1.39 (inactive) | z-score [13]: -1.31 (inactive) | composite z-score [14]: 0.806 (inactive) | z-score [15]: 0.465 (inactive) | z-score [16]: 1.82 (inactive) | z-score [17]: -0.866 (inactive) | z-score [18]: -0.869 (inactive) | z-score [19]: -2.53 | composite z-score [20]: 0.0975

CCOC(=O)C[C@H]1[C@H](OC(=O)Cc2ccc3c(c2)OCO3)[C@@H](NC(=O)C2CCCCC2)c2cc(OCCCO)ccc2N1C(=O)c1ccc2ccccc2n1
z-score [1]: 0.177 | z-score [2]: 1.72 | z-score [3]: 0.726 | z-score [4]: 0.435 | z-score [5]: -1.18 | z-score [6]: -2.42 | z-score [7]: 0.436 (inactive) | z-score [8]: 0.602 | z-score [9]: -0.703 | z-score [10]: 0.125 (inactive) | z-score [11]: 0.306 | z-score [12]: -1.65 (inactive) | z-score [13]: 0.773 (inactive) | composite z-score [14]: -3.08 (inactive) | z-score [15]: -1.93 (inactive) | z-score [16]: 0.133 (inactive) | z-score [17]: 0.777 (inactive) | z-score [18]: 0.259 (inactive) | z-score [19]: -0.338 | composite z-score [20]: 0.302

CCCCN1CC=CC23O[C@@H]4C=CCOC(=O)[C@@H]4[C@H]2C(=O)N(C(C)CO)[C@@H]3C1=O (stereo not given in full)
z-score [1]: -0.406 | z-score [2]: 0.434 | z-score [3]: -0.208 | z-score [4]: 0.638 | z-score [5]: 0.0934 | z-score [6]: -1.02 | z-score [7]: -1.98 (inactive) | z-score [8]: -0.768 | z-score [9]: -0.0859 | z-score [10]: -0.384 (inactive) | z-score [11]: -0.0023 | z-score [12]: 0.15 (inactive) | z-score [13]: -0.536 (inactive) | composite z-score [14]: -1.49 (inactive) | z-score [15]: -0.456 (inactive) | z-score [16]: -0.938 (inactive) | z-score [17]: -0.338 (inactive) | z-score [18]: -0.478 (inactive) | z-score [19]: -0.784 | composite z-score [20]: -0.0525

C=CCC(OC(C)=O)[C@@H]1[C@@H](N(Cc2cc3ccccc3o2)C(=O)c2ccc(C)cc2)c2cc(OCCCO)ccc2N1C(=O)Cc1ccc2ccccc2c1 (stereo not given in full)
z-score [1]: 2.34 | z-score [2]: 0.133 | z-score [3]: 1.18 | z-score [4]: -0.623 | z-score [5]: -0.802 | z-score [6]: 3.42 | z-score [7]: -0.577 (inactive) | z-score [8]: 0.0031 | z-score [9]: 0.718 | z-score [10]: 1.65 (inactive) | z-score [11]: 0.85 | z-score [12]: 0.0206 (inactive) | z-score [13]: -0.589 (inactive) | composite z-score [14]: 0.507 (inactive) | z-score [15]: -0.501 (inactive) | z-score [16]: 0.554 (inactive) | z-score [17]: 0.964 (inactive) | z-score [18]: 1.08 (inactive) | z-score [19]: 0.305 | composite z-score [20]: 0.162

O=C1O[C@@H](c2ccccc2)[C@@H](c2ccccc2)N2[C@@H](c3ccccc3OCCO)[C@]3(C(=O)Nc4ccc(C#CCCO)cc43)[C@@H](C(=O)N3CCN(c4ncccn4)CC3)[C@H]12
z-score [1]: 0.246 | z-score [2]: 0.986 | z-score [3]: -0.477 | z-score [4]: -0.315 | z-score [5]: -3.89 | z-score [6]: 0.799 | z-score [7]: 0.778 (inactive) | z-score [8]: -1.33 | z-score [9]: 0.431 | z-score [10]: 1.13 (inactive) | z-score [11]: 0.261 | z-score [12]: 1.73 (inactive) | z-score [13]: -0.901 (inactive) | composite z-score [14]: 0.286 (inactive) | z-score [15]: 0.393 (inactive) | z-score [16]: 2.47 (inactive) | z-score [17]: 0.245 (inactive) | z-score [18]: -0.289 (inactive) | z-score [19]: -1.7 | composite z-score [20]: -0.0622

O=C1NC(=O)C2C1C=CC(C(O)c1ccc3c(c1)OCO3)N2Nc1ccccn1 (stereo not given)
z-score [1]: 0.732 | z-score [2]: -1.11 | z-score [3]: 0.641 | z-score [4]: 0.0178 | z-score [5]: -0.12 | z-score [6]: -0.465 | z-score [7]: -0.0272 (inactive) | z-score [8]: 0.115 | z-score [9]: -0.263 | z-score [10]: -1.67 (inactive) | z-score [11]: -0.861 | z-score [12]: -0.117 (inactive) | z-score [13]: -0.854 (inactive) | composite z-score [14]: 0.315 (inactive) | z-score [15]: 1.89 (inactive) | z-score [16]: -0.86 (inactive) | z-score [17]: 0.812 (inactive) | z-score [18]: 1.3 (inactive) | z-score [19]: -0.431 | composite z-score [20]: 0.0185

COC(=O)c1c(CC[C@@H](CO)NC(=O)N[C@H](Cn2cc(-c3ccccc3C)nn2)C(C)C)oc(C(C)=O)c1C(=O)OC
z-score [1]: -0.657 | z-score [2]: 1.55 | z-score [3]: 0.308 | z-score [4]: -0.759 | z-score [5]: -0.607 | z-score [6]: -0.24 | z-score [7]: 0.37 (inactive) | z-score [8]: -0.353 | z-score [9]: -1.27 | z-score [10]: -1.26 (inactive) | z-score [11]: -0.329 | z-score [12]: -0.723 (inactive) | z-score [13]: 0.173 (inactive) | composite z-score [14]: -3.09 (inactive) | z-score [15]: 0.574 (inactive) | z-score [16]: -0.489 (inactive) | z-score [17]: 0.173 (inactive) | z-score [18]: -0.488 (inactive) | z-score [19]: -0.371 | composite z-score [20]: 0.211

From PubChem BioAssay
